This excerpt belongs to a sample that is enriched for hits.
Tgondii IFNg – blocks Toxoplasma gondii growth in the presence of IFN-gamma; 69,000 compounds, 3.8% hits; Toxoplasma gondii growth in IFN-gamma-treated host cells; stronger effect = lower value; activity change, negative = inhibition, % (no concentration beside the values); in the data active means activity change below about -70%, passing the limit was not always enough;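 further: host cells are HeLa cells infected with Toxoplasma gondii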
* hit, by the source's call; i = inactive; ! = a repeat was not active.

SMILES | Tgondii IFNg
Cc1cccnc1CN(C)Cc1nccn1C | 9
CC(C)(C)C1CCc2c(sc3c2C(=O)NC(c2ccc(Br)cc2)N3)C1 (configuration not stated) | 87
COc1ccccc1-c1cccc(-c2nc(C(=O)NCc3ccncc3)cc3c2[C@@H](CCO)N([S@](=O)C(C)(C)C)C3)c1 | 3
Cc1cc(CN(C)c2ccc(C(=O)N3CCC(Cn4cccn4)CC3)cn2)n[nH]1 | -1
CCCN(CCC)S(=O)(=O)c1ccc(C(=O)Nc2ccc(F)cc2)cc1 | -88*
O=C(Nc1cnn(Cc2cccc(F)c2)c1)C1OCCc2ccccc21 (configuration not stated) | -97*
COc1ccc(Oc2ccc(NC(=O)Nc3ccc(SC(F)(F)F)cc3)cn2)cc1 | -88*
O=C(CO)N1CC2CC1C[C@@H]2Oc1cccnc1 (some centres not stated) | 62
COCCNC(=O)C(c1ccco1)N(C(=O)Cn1nnc2ccccc21)c1ccccc1 (configuration not stated) | 6
Cc1cc(S(=O)(=O)Nc2ccc3c(c2)CCC(=O)N3CC(C)C)ccc1F | -97*
O=C(NCCc1c[nH]c2ccccc12)c1cc2occc2c(Nc2ccc(F)cc2)n1 | -85*
CC(C)C(=O)N1CCCC12CCCN(C(=O)c1ccno1)C2 (configuration not stated) | -1
CN1CCCN=C1COC(=O)C(O)(c1ccccc1)C1CCCCC1 (configuration not stated) | -74*!
COC1CC2(CCN(C(=O)c3ccnnc3)CC2)C1 | -16
O=C(O)CCc1nc2ccccc2oc1=O | 15
CCN1C(=O)CCc2cc(NC(=O)c3ccc(C)cc3)ccc21 | -16
Cc1ccc(-n2ncc3c(-n4nc(C)cc4NC(=O)CCC4CCCC4)ncnc32)c(C)c1 | -31
O=C(c1ccc(-c2ccoc2)nc1)N1CCCN(C2CCCCC2)CC1 | -23
CN(C)c1cc(N2CCCC(CO)(CCOc3ccccc3)C2)ncn1 (configuration not stated) | 0
O=C(C[C@H]1CC[C@H]2[C@@H](COC[C@@H](O)CN2C(=O)c2ccncc2)O1)Nc1ccc(-c2ccccc2)cc1 | -33
CN(C)CC1(O)CCCN(C(=O)c2cnc3ccccn3c2=O)C1 (configuration not stated) | 5
COC(=O)C1=C(C)NC(C)=C(C(=O)OCCCN2CCC(c3ccccc3)(c3ccccc3)CC2)[C@@H]1c1cccc([N+](=O)[O-])c1 | -87*
Nc1ncnc2c1c(-c1cnc3[nH]ccc3c1)nn2C1CCCC1 | -77*
CCOc1ccc(CNC(=O)Cn2ncc3c(N4CCCCCC4)ncnc32)cc1OCC | 76
CCC(=O)Nc1cccc(C(=O)N2CCC(Oc3ncccn3)CC2)c1 | -37
SMILES | Tgondii IFNg
Cc1nc(C(F)(F)F)ccc1C(=O)Sc1ccc(F)cc1 | -1
Cc1cc(C(=O)NC(C)Cc2c(C)nn(C)c2C)nc(N2CCOCC2)n1 (configuration not stated) | -2
CCCN1CCc2nc(SCc3nc(-c4ccc(OCC)c(OC)c4)oc3C)[nH]c(=O)c2C1 | 15
Cc1ccc(S(=O)(=O)Cc2ccc(C(F)(F)F)cc2)cc1 | -19
COc1c(O[C@@H]2O[C@H](CO)[C@@H](O)[C@H](O)[C@H]2O)cc2c(c1OC)-c1ccc(SC)c(=O)cc1[C@@H](NC(C)=O)CC2 | 12
COc1cccc(C#Cc2ccc3c(c2)O[C@H](CN(C)C(=O)CN2CCOCC2)[C@@H](C)CN([C@H](C)CO)S3(=O)=O)c1 | -6
COc1ccc(-c2cc(C3CNC3)nc(C)n2)cc1 | -77*
Cc1ccc(SCCN(C)C(=O)CCc2cc(=O)[nH]o2)cc1 | 4
CC(C)COC(=O)N(C)C[C@@H]1OCc2ccccc2-c2ccccc2C(=O)N([C@H](C)CO)C[C@H]1C | -35
CCOc1ccc(C(=O)NCCc2sc(-c3ccc(Cl)cc3)nc2C)cc1 | -82*
COc1cc(O)c(C(=O)c2ccccc2)cc1O | 8
CCc1ccc(CNC(=O)Cn2ncc3c(N4CCCCCC4)ncnc32)cc1 | -92*
COc1ccc2c(c1)NC1(CCN(C(=O)COc3ccc(F)cc3)CC1)c1cccn1-2 | 59
CN(Cc1nc2ccccc2[nH]1)C(=O)CCNC(=O)c1ccc(F)cc1 | -49
O=C(CC1CCC2(CC1)CCN(c1ncccn1)CC2)N1CC=CC1 | -9
CCCCOc1cc(C(=O)OCCN(CC)CC)ccc1N | -4
Cn1c(=O)c(-c2nc(-c3ccc(Br)cc3)no2)c(O)c2ccccc21 | 0
CCc1nc(OCC(=O)Nc2ccccc2C(F)(F)F)c2ccccc2n1 | -4
C[C@@H](NCCc1ccc(O)cc1)[C@@H](O)c1ccc(O)cc1 | -61
Clc1ccc(CNc2nc(SCc3ccc(Cl)cc3)nc3ccccc23)cc1 | -48
CCN1CCN(Cc2cc(C(=O)N(C)CC3CCCCO3)no2)CC1 (configuration not stated) | -4
CC1CCN(S(=O)(=O)c2ccc3c(c2)CCC(=O)N3CC(=O)Nc2cccnc2)CC1 | -9
N#Cc1c(C(F)(F)F)cc(-c2ccccc2)nc1SCC(N)=O | 30
CO[C@H]1CN(C)C(=O)c2cc(NS(=O)(=O)c3cccc(Cl)c3)ccc2OC[C@H](C)NC[C@H]1C | -86*
CN(C)S(=O)(=O)N1CCO[C@H]2[C@@H](OCc3cccnc3)CC[C@H]21 | 2
SMILES | Tgondii IFNg
COC(=O)C[C@H]1CC[C@@H]2[C@H](COC[C@@H](O)CN2S(=O)(=O)c2ccccc2OC)O1 | 4
CCNC(=O)N1CCC2(CC1)N=C(COC)NC2=O | 2
CN1CCN(Cc2cn[nH]c2-c2ccc(F)cc2)CC1 | 4
CSc1ccc2cc(CN3CCC(N(C)CCO)CC3)c(=O)[nH]c2c1 | 4
COc1cncc(-c2ccc(F)c(CO)c2)c1 | -2
Cc1cc(C(=O)N2CCC3(CC2)COc2ccccc2S(=O)(=O)N(C)C3)no1 | -60
CS(=O)(=O)N1CCC2(CC1)CN(CCn1cccn1)C(=O)CO2 | 0
CC(C)NC(=O)Cn1c(=O)cc(-c2nc(C3CC3)no2)c2ccccc21 | -31
COc1cc(C(=O)Nc2ccc(-c3nc(-c4ccccc4)co3)cc2)cc(OC)c1OC | -20
CC(C)CNC(=O)C1=NOC2(CCN(Cc3ccc(C(C)C)cc3)C2)C1 (configuration not stated) | -82*
CC(C)n1c(C(=O)Nc2cccc(F)c2)nc2c1CCN(Cc1ccccc1)C2 | -30
Cc1ccc2cc(CN(CCO)CCO)c(=O)[nH]c2c1 | 5
CCCC#Cc1ccc2c(c1)O[C@@H](CN(C)Cc1ccccn1)[C@H](C)CN([C@@H](C)CO)S2(=O)=O | -29
CCCCOc1ccc(-c2cc3c(=O)n(Cc4nc(-c5ccc(OCC)cc5)oc4C)ccn3n2)cc1 | -3

Bioassay records deposited in PubChem by Broad Institute.
